Test results as given in PubChem BioAssay AID686933 (National Center for Advancing Translational Sciences (NCATS), 2013).
Records with an inconclusive call do not appear. Active and inactive are the calls of the source. The call rests on the fitted dose curve; in most records, active means well fitted inhibition curve with a large enough effect; inconclusive means small, poorly fitted or top-dose-only effect; inactive means flat fitted curve, though single readings scatter.

molecular target: Luciferin 4-monooxygenase (Photinus pyralis) (UniProt P08659); assay: qHTS screen for small molecules that inhibit ELG1-dependent DNA repair: SAR in Biochemical Luciferin Assay; settings: purified firefly luciferase, luciferin luminescence counter-screen; series mostly up to 57.5 µM
Excerpt: Cancer cells divide rapidly compared to normal cells in the body. During cell division, cancer cells need to duplicate their genome by DNA replication. The failure of genome duplication leads to cancer cells' death. Therefore, inhibitors of DNA replication could specifically kill cancer cells. Based on this concept, many chemotherapeutic agents were developed and have been used to treat cancer patients. However, there are a limited number of agents available in the clinical setting, and some of those that do exist have low efficacy and severe side effects. Therefore, if we can find the compounds that effectively block DNA replication either by directly damaging DNA or by inhibiting other cellular mechanisms, the options for cancer treatment will be broadened. With this in mind, we developed a quantitative high-throughput ELG1-luciferase reporter gene assay. Small molecules that specifically block ELG1 function in response to DNA damage can be identified by monitoring the suppression of luciferase activity. Since ELG1 defines a pathway for repairing DNA damage, agents blocking ELG1 function can be used to sensitize cancer cells to chemotherapeutic agents whose mechanism of action involves the induction of DNA damage. This counter assay is a luciferase assay, that following treatment with putative ELG1 antagonists, aims to eliminate luciferase enhancers/inhibitors. NIH Molecular Libraries Probe Production Network [MLPCN] NIH Chemical Genomics Center [NCGC] MLPCN Grant: R03 MH092164 Assay Provider: Kyungjae Myung, NHGRI, NIH
3 uL of substrate reagent will be pipetted into each well in 1536-well white, solid-bottom plates using a FRD dispenser, followed by addition of 23 nL of DMSO or compounds by pintool. After compound addition, 1 µL of luciferase will be added into the wells. The plates will be read in a ViewLux CCD-based plate reader.

Question: How did the outcome turn out when `CCCCCC1C(=O)O[C@H](C)[C@@H](NC(=O)c2cccc(NC=O)c2O)C(=O)OC(C)C1OC(=O)CC(C)C` (some centres undefined) was run?
Answer: The outcome was “inactive”.

Question: With `COc1cc2c(cc1OC)[C@@H]1C(=O)c3ccc4c(c3OC1CO2)CC(C(C)C)O4` (some centres undefined) as the compound, how does the outcome read?
Answer: Its outcome is “inactive”.

Question: How did the outcome turn out when `COC[C@H]([C@@H](O)[C@@H](O)C(=O)NCC[C@@H](C)c1nc(/C=C/C[C@H]2OC3(C[C@H](O)[C@H]2C)OC([C@@H](C[C@@H](O)[C@@H](C)[C@@H](O)[C@@H](C)/C=C(C)/C(C)=C/C=C/C(C)=C\C#N)OC)[C@@H](OP(=O)(O)O)C3(C)C)co1)N(C)C` (some centres undefined) was run?
Answer: Its outcome is “inactive”.

Question: With `CN[C@@H]1C[C@@]2(C)O[C@@H]([C@@H]1OC)n1c3ccccc3c3c4c(c5c6ccccc6n2c5c31)C(=O)NC4` as the compound, how does the outcome read?
Answer: Its outcome is “inactive”.

Question: How did the outcome turn out when `CO/C1=C\C(C)=C\[C@@H](C)[C@@H](O)[C@H](C)C/C(C)=C/C=C/[C@H](OC)[C@H]([C@@H](C)[C@@H](O)[C@H](C)[C@H]2C[C@@H](O)[C@H](C)[C@@H](C(C)C)O2)OC1=O` was run?
Answer: Its outcome is “inactive”.

Question: `C[C@@H]1C[C@@H]2[C@H]([C@H]3C=C(COC(=O)c4ccccc4)[C@@H](O)[C@]4(O)[C@@H](O)C(OC(=O)c5ccccc5)=C[C@@]14C3=O)C2(C)C` was tested. Which outcome did it give?
Answer: Its outcome is “inactive”.

Question: `COc1cc2c(cc1OC)C1C(=O)c3c(cc4c(c3O)C=CC(C)(C)O4)OC1CO2` (centres undefined) was tested. Which outcome did it give?
Answer: The outcome was “inactive”.

Question: For `C[C@@H]1C[C@H]2CC[C@H](O2)[C@H](C)C(=O)O[C@@H](C)C[C@@H]2CC[C@@H](O2)[C@@H](C)C(=O)O[C@H](C)C[C@H]2CC[C@H](O2)[C@H](C)C(=O)O[C@@H](C)C[C@@H]2CC[C@@H](O2)[C@@H](C)C(=O)O1`, which outcome is on record?
Answer: The outcome was “inactive”.

Question: How did the outcome turn out when `CCCCCCCCCCCCCC(=O)O[C@@H]1[C@@H](C)[C@@]2(O)[C@H](C=C(CO)C[C@]3(O)C(=O)C(C)=C[C@@H]23)[C@@H]2C(C)(C)C12OC(C)=O` (some centres undefined) was run?
Answer: Its outcome is “inactive”.
